Test results reported in ChEMBL document CHEMBL3988442, “University of Dundee, Small-Polar-MMV Screening Library” (2021).
Screen size: about 48,000 compounds; about 13,000 (27%) showed an effect of 50% or more. The list shows a part of the results.

Test system: Wolbachia pipientis
Assay: Anti-Wolbachia Cell-Based Screen
Type: functional
Set-up: scale not given: in the data most compounds retested in dose-response had high values
Conditions: 5 µM

| SMILES | Percent Effect |
| --- | --- |
| CN1CCC2(CC1)CN(C(=O)c1cccnc1)c1ccc(Cl)cc12 | 127.2% |
| CC(=O)N1CCC(c2nnc3ccc(C(=O)NCC(C)C)cn23)C1 (stereo not drawn) | -18.5% |
| Cc1ccc(N2CC[C@@H]3[C@@H]2CCN3C(=O)c2cscn2)nn1.O=C(O)C(F)(F)F | -4.198% |
| COc1ccc2cc(C3CN(C(=O)CCNC(C)=O)CCO3)ccc2c1 (stereo not drawn) | -5.377% |
| CC(C)(O)C1CCN(C(=O)Nc2nc(-c3ccccc3)ns2)CC1 | 6.519% |
| CCCNC(=O)C(C)NC(=O)Nc1ccccc1SC(F)F (stereo not drawn) | -20.86% |
| CCn1c(N)nc2cc(C(=O)N3CCCOCC3)cnc21 | -12.44% |
| Cc1cnc(C(=O)N2C[C@H](N3CCOCC3)[C@@H]3OCCC[C@@H]32)cn1 | 115.1% |
| CN1CCN(C(=O)NC2CCCC2)Cc2cccnc21.O=C(O)C(F)(F)F | -7.276% |
| Cc1ccccc1N1CCN(C(=O)Cc2ccc3c(c2)OCO3)CC1=O | -22.32% |
| COc1cc2c(nn1)CCN(Cc1nc(Cc3ccccc3)no1)C2 | -1.36% |
| CSCc1noc(CN(C)C(C)c2nc(C)sc2C)n1 (stereo not drawn) | -2.011% |
| CN1CCCC(N(C)S(=O)(=O)c2cccc3ncccc23)C1 (stereo not drawn) | 142.2% |
| CCN1CCCN(c2ccc(-n3ccc(C)n3)nn2)CC1 | -3.628% |
| COc1c(CNC2CCOc3ccccc32)c(C(C)C)nn1C (stereo not drawn) | -0.8821% |
| c1cnc(N2CCN(Cn3nccc3-c3cccnc3)CC2)nc1 | 3.122% |
| CCCc1nc(C)c(C(=O)NC2CCN(C3CC3)C2)s1 (stereo not drawn) | 4.49% |
| CCC(CNS(N)(=O)=O)Oc1ccccc1F (stereo not drawn) | -4.298% |
| O=C(c1cnc(-c2ncccn2)s1)N1CCCC(n2cccn2)C1 (stereo not drawn) | 84.63% |
| CC(C)Oc1ccc(CNC(=O)C2CCC(=O)N2)cn1 (stereo not drawn) | 3.42% |
| O=C(O)C(F)(F)F.O=C(O)C(F)(F)F.c1cn2c(n1)CN(CC1CC1)CC(CN1CCOCC1)C2 (stereo not drawn) | 13.29% |
| CC(C)N(C)CC(=O)NCC(O)c1cc2ccccc2s1 (stereo not drawn) | -11.06% |

| SMILES | Percent Effect |
| --- | --- |
| O=C([C@@H]1CCS(=O)(=O)[C@@H]2CN(c3ncccn3)C[C@@H]21)N1CCOCC1 | 104.7% |
| O=S(=O)(Cc1ccc(F)cc1)NCc1ccco1 | 9.126% |
| CC(c1cccc(F)c1)N1CCN(Cc2nccn2C)CC1 (stereo not drawn) | 119.5% |
| CCc1ncnc(N2CCOCC2CCO)c1F (stereo not drawn) | 97.7% |
| CC(C)(C)Nc1c(C2CCN(C(=O)C3CC3)CC2)nc2ccccn12 | 95.08% |
| O=S(=O)(C1CC1)N1CCC2(COCc3cnc(N4CCOCC4)nc32)C1 (stereo not drawn) | -0.8991% |
| CCn1cc(-c2cc(C(F)F)n3nc(CC(=O)O)nc3n2)cn1 | 108.3% |
| CC(C)CN1CCOC[C@H](Oc2ccc(S(C)(=O)=O)cc2)C1 | 2.76% |
| CCn1cnnc1CNC(=O)NC(C)c1cccs1 (stereo not drawn) | 5.383% |
| Cc1nc(C2CCN(C[C@H](C)CO)CC2)cc(N2CCOCC2)n1 | 2.667% |
| CSc1nnc(CC2CCN(C(=O)Cc3ccncc3)CC2)n1C | -0.6807% |
| COCC(C)Nc1ccc(-c2nc(Cc3ccc(F)cc3)no2)cn1 (stereo not drawn) | -40.71% |
| CS(=O)(=O)N1CC2(CCCN(C3COC3)C2)Cc2ccccc21 (stereo not drawn) | 116.4% |
| CCCN(C(=O)CNC1CCc2ncnn2C1)C1=CCCCC1 (stereo not drawn) | 7.464% |
| CS(=O)(=O)C1CCN(S(=O)(=O)c2ccc(F)c(F)c2)C1 (stereo not drawn) | 88% |
| CN1CCCC2(CCN(C(=O)Cc3cc4c(cc3Cl)OCCO4)C2)C1=O (stereo not drawn) | -11.77% |
| c1ccc(Cn2ccnc2CNC2CCCOc3ccccc32)cc1 (stereo not drawn) | -11.7% |
| CN(C)c1cnnc(N2CCN(C(=O)Cc3ccccc3)CC2)c1 | 6.121% |
| COCCOc1ccc(NCc2cccc3cn[nH]c23)cn1 | -20.32% |
| Cc1cc(C2CCCN(CCS(=O)(=O)c3ccccc3)C2)n[nH]1 (stereo not drawn) | 111.9% |
| Cc1noc(C)c1CC(=O)N1CCC(c2ccn3nccc3n2)CC1 | 116.9% |
| COC(=O)c1ccc(N2CCN(C(=O)c3ccn(C)c(=O)c3)CC2)cc1 | 7.353% |

| SMILES | Percent Effect |
| --- | --- |
| O=C(CC1CCN(c2cccnn2)CC1)Nc1nncs1 | 96.76% |
| O=C(NCCCn1cnnc1)C1CCCN(C2CCCC2)C1 (stereo not drawn) | 8.155% |
| Cc1cc(C)n(CNc2nonc2C(N)=O)n1 | 109.2% |
| CC(C)c1nnc2n1CC(CNCc1ccncc1)CC2 (stereo not drawn) | -13.6% |
| Cc1ccc(CN2Cc3nnn(C)c3C(COCCN(C)C)C2)s1.O=C(O)C(F)(F)F.O=C(O)C(F)(F)F (stereo not drawn) | 3.026% |
| CCC(C)N(C)S(=O)(=O)c1ccc(CCNC(C)=O)s1 (stereo not drawn) | 12.12% |
| O=C(NC1CCCN(c2ccccc2Cl)C1)c1c[nH]nn1 (stereo not drawn) | 87% |
| Cl.OC[C@H]1CC[C@]2(CC1)CN(Cc1ccccc1F)Cc1ccccc1O2 | -7.813% |
| Cc1nnc([C@@]23CCO[C@@H]2CCN(S(=O)(=O)c2ccccc2)C3)o1 | 90.56% |
| COC1COC2(CCN(S(=O)(=O)c3ccc(F)cc3)CC2)C1 (stereo not drawn) | -4.083% |
| O=C(c1cn(-c2ccc(C(F)(F)F)cn2)nn1)N1CCCCCC1 | -5.295% |
| Cc1cc2c(=O)n3c(nc2s1)CCN(Cc1cnc(C)n1C)CC3.Cl | 108.4% |
| Cc1nc(CSCCC(=O)NCc2ccncc2)cs1 | 95.93% |
| COc1cc(O)cc2c1C(=O)CC(c1ccc(O)cc1)O2 (stereo not drawn) | -2.59% |
| Cc1nn(Cc2ccc(F)cc2)c2[nH]nc(N)c12 | 12.93% |
| Cc1c(O)oc(-c2ccc(Br)cc2)nc1=O | -7.091% |
| COc1ccc2nc(C[C@@H]3C[C@@H](C(C)C)[C@H](CN(C)C)C=C3C)[nH]c2n1 | -3.892% |
| CCS(=O)(=O)N1CCOC2(COCCN(C(C)=O)C2)C1 (stereo not drawn) | -3.912% |
| Cc1ncc(CC(=O)N2CCCCC2CCN2CCCC2)c(=O)[nH]1 (stereo not drawn) | -18.36% |
| O=C(O)C(F)(F)F.O=C(O)C(F)(F)F.O=C1COC2(COCCN(Cc3cccnc3)C2)CN1c1ccccc1 (stereo not drawn) | -10.32% |
| CCn1c(C(=O)N2CCN(C(=O)COC)CC2)cc2ccccc21 | -7.431% |
| CCc1nc(C(=O)N2CCCC2)nn1-c1ccccc1Cl | 13.32% |

| SMILES | Percent Effect |
| --- | --- |
| COCC(=O)N1CCCn2c(CN3CCCC3=O)nnc2C1 | 88.29% |
| CCOc1ccc(CN(C)C(=O)COc2ccc(C)nc2)cc1 | -6.842% |
| CC(=O)N1CCCN(C(=O)c2oc(Br)cc2C)CC1 | -21.77% |
| CC(C)(CNc1cc(F)ccc1F)S(C)(=O)=O | -17.31% |
| COC1CCN(C(=O)CCc2c(C)nc3ccnn3c2C)CC1 | 2.453% |
| COc1cccc(S(=O)(=O)CCNC2CCc3ncnn3C2)c1 (stereo not drawn) | 109.9% |
| CN1CCN(Cc2cnc(S(=O)(=O)CC3CC3)n2CC2CCCO2)CC1 (stereo not drawn) | -10.61% |
| COc1ccc(C)cc1NC(=O)Cn1nc(C)c(C#N)c1N | -0.6679% |
| CC(O)CN(CC(=O)NC(=O)NC1CC1)c1ccccc1 (stereo not drawn) | 10.44% |
| O=C(c1ccc2[nH]nnc2c1)N1CC[C@H](O)[C@]2(CCCO2)C1 | 85.31% |
| Cc1noc(C(C)C)c1C(=O)NCc1cc(F)cc(F)c1 | -8.359% |
| CC(=O)Nc1nc2c(s1)C1(CCCC1)Nc1ccccc1S2 | 63.28% |
| Cc1cnn(C2CCCN(C(=O)c3cn4ccccc4n3)C2)c1 (stereo not drawn) | 104.2% |
| COc1ccc(C(=O)C2CCCN(c3cc(N)ncn3)C2)c(C)c1 (stereo not drawn) | -12.01% |
| Cc1cccc(C(=O)N2CCN(C)CC2)c1NC(=O)c1ccncc1 | -3.532% |
| O=C(c1cccnc1)N1C[C@@H]2CC[C@H](C1)N(Cc1cc(F)ccc1F)C2 | -19.69% |
| CC(O)C1CCN(c2cc(Cl)ccc2C#N)CC1 (stereo not drawn) | -3.342% |
| CC(C)NC(=O)[C@@H]1C[C@@H](N)CN1C(=O)CCSCc1ccccc1 | -10.01% |
| CO[C@H]1COCCN(C(=O)c2ccc(F)cc2)C1 | 0.8542% |
| Cc1nonc1CN(C)c1nc(-c2ccco2)nc2c1CCN(C)CC2 | 97.89% |
| CC(C)C(C(=O)N1CCN(c2ccncc2)CC1)n1cncn1 (stereo not drawn) | -6.945% |
| Cc1ccc(CN2CCc3c(COCC4CC4)nn(C)c3C2)s1.O=C(O)C(F)(F)F | 115.6% |

| SMILES | Percent Effect |
| --- | --- |
| CSc1ccsc1C(=O)NC(Cc1ccccc1)C(N)=O (stereo not drawn) | -23.55% |
| COC(=O)c1cccc(OCCn2nc(-c3cccs3)oc2=O)c1 | 2.853% |
| CNCc1cn(C2CCN(C(=O)NCc3ccco3)CC2)nn1 | 17.43% |
| Cc1c(C(=O)N2CC(C)(C)C2(C)C)nnn1-c1cccc2cnccc12 | -4.075% |
| CC(C)N(C)S(=O)(=O)c1ccc2c(c1)CCN(C(=O)c1cccnn1)C2 | 105.4% |
| O=C(NCCNc1ccc(C(F)(F)F)cn1)c1ccoc1 | 28.2% |
| O=C(CN1CCCC1CCCO)NCc1ccccn1 (stereo not drawn) | 111.1% |
| O=C(c1cscn1)N1CCC2(CC1)CCN(S(=O)(=O)c1ccccc1)C2 | -2.013% |
| CCCS(=O)(=O)N1C[C@H]2OC(=O)N(CCc3cccc(Cl)c3)[C@H]2C1 | -3.172% |
| N#CCCN1CC(O)CN(C(=O)c2cccc(C(F)(F)F)c2)CC1=O (stereo not drawn) | 98.63% |
| CN(CCCc1ccc(C(F)(F)F)cc1)Cc1nccn1C | -12.04% |
| Cn1cc(C(=O)NCC2CCN(C(=O)NCC(F)(F)F)CC2)cn1 | -3.622% |
| Cc1csc(CCNc2ccc(C#N)cc2F)n1 | -5.881% |
| CC(NC(=O)c1cc(Br)c2c(c1)OCCO2)C(N)=O (stereo not drawn) | -7.344% |
| CCCOC1CCCN(C(=O)c2[nH]nc(C)c2Br)C1 (stereo not drawn) | -6.367% |
| CCOC[C@@H]1CC[C@H]2[C@H](CCN2C(=O)c2ccncc2F)O1 | 103.3% |
| Cc1n[nH]c(C)c1C1CCCN1C(=O)NCCSC(C)(C)C (stereo not drawn) | -9.308% |
| N#CCCN(CCC#N)C(=O)CN1CCCC1Cc1cccc(F)c1 (stereo not drawn) | -4.236% |
| COc1nccnc1N1CCN(Cc2ccc(F)cc2)C(=O)C1 | -14.02% |
| Cc1cccc(CN2C(=O)CC[C@@H]3[C@H]2CCN3C(=O)c2ccsc2)n1.O=C(O)C(F)(F)F | -10.27% |
